Compounds without any hit were thinned out: in the full panel of roughly 83,000, 20% have a hit.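 Compound tested at a single concentration for 48 hours in 96-well plates; a percent growth value below 10 was scored as active.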 A number with no mark means an inactive call. Activity calls are given as the source filed them.
Each molecule was assayed on SK-MEL-2 melanoma (assay: NCI-60 one-dose screen, 48 h (100 = growth as untreated, 0 = no growth, -100 = all killed)). Conditions: 10 µM unless noted.
Procedure: Growth inhibition of the SK-MEL-2 human tumor cell line is measured as a screen for anti-cancer activity. Cells are grown in 96 well plates and exposed to the test compound for 48 hours. Compounds are tested at a single concentration, which is 10^-5 M for most compounds. The reported endpoint is percent growth (GI% or GIPRCNT), where numbers from 0 - 100% represent growth inhibition, and numbers from -100% - 0 represent cell death. For example, a value of 40 represents 60% growth inhibition. A value of 0 means no net growth occurred over the course of the experiment. A value of -40 indicates 40% of cells at the beginning of the experiment died by the end of the experiment. A value of -100 means all cells are dead at the end of the experiment.
NCI-60 Human Tumor Cell Lines Screen was performed using the standard one-dose NCI protocol, which is described in more detail at https://dtp.cancer.gov/discovery_development/nci-60/default.htm.
Compounds with GIPRCNT values below 10 were considered active. Activity score was based on GIPRCNT using the following formula: […]
Score is 0 for GIPRCNT values of 100 or above, 50 for GIPRCNT values of 0, and 100 for GIPRCNT values of -100.

`CCCCCCCCCCCCCCCCCC1=NC(C)(C)CN1C(C)(C)CO` was tested, and the growth was -69% (active).
`COc1c(B(O)O)cccc1-c1nc2c(F)cc3n[nH]c(C)c3c2c2c1CCCC2` was tested, and the growth was -10.3% (active).
`COc1ccc2[nH]c(C(=O)OCc3ccc4c(Br)cc(Br)c(O)c4n3)cc2c1` was tested, and the growth was -40.3% (active).
In the case of `COc1cc2cc(C(=O)Nc3ccccc3)c(N)nc2cc1OC`, the growth was -62% (active).
In the case of `O=C(NC1CC1)c1ccc(-c2nc3ccc4[nH]ncc4c3c3c2CCCC3)cc1`, the growth was 2.88% (active).
For `O=C(C(Br)C(Br)c1ccccc1)C(Br)C(Br)c1ccccc1` (stereo not given), the growth was -28.7% (active).
`COc1ccc2[nH]c(C(=O)OCc3ccc4cccc(O)c4n3)cc2c1` was tested, and the growth was -20.3% (active).
For `Clc1ccc2c(c1)-c1ccccc1C1=NCCN12`, the growth was -0.581% (active).
In the case of `COc1ccc(-c2n[nH]nc2-c2cc(OC)c3c(c2)OCO3)cc1`, the growth was 6.64% (active).
For `CN1CCN(c2ccc(N3Cc4ccccc4OC4=C3C(=O)c3c(O)ccc(O)c3C4=O)cn2)CC1`, the growth was -36.8% (active).

First: COc1ccc2c(c1)CCCC21C(=O)Nc2c(Cl)cccc21 (stereo not given)
Second: COc1ccc(/C=c2\c(=O)n(-c3ccccc3)c3nn4c(n23)=NNC42CCCCC2)cc1
The growth of the first is lower: 43% for the first, 108% for the second.

First: O=C(Nc1ccc(Br)cc1)Nc1ccccc1Cl
Second: CC(=O)c1ccc(Nc2nc(Cl)nc(Oc3c(Cl)cccc3Cl)n2)cc1
The growth of the first is lower: 92% for the first, 97.1% for the second.

First: O=C(c1ccccc1)N(CCCCl)C(=O)N(CCCCl)C(=O)c1ccccc1
Second: C=CCn1c(SCC(=O)Nc2ccc(/C(C)=N\O)cc2)nnc1-c1cc(-c2ccccc2)nc2ccccc12
The growth of the first is higher: 103% for the first, 72.1% for the second.

First: Nc1nc(N)c2cc(Sc3ccc(Cl)cc3)ccc2n1
Second: Fc1ccc2nc(-c3ccc(-c4noc(-c5ccc(Cl)cc5)n4)cc3)[nH]c2c1
The growth of the first is lower: 50.7% for the first, 105% for the second.

Going from `Cc1cc(C#Cc2ccccc2)ccc1-n1c(/C=C/c2ccc(F)cc2)nc2ccccc2c1=O` to `O=C1OC(c2ccc(-c3ccccc3)cc2)=C/C1=C/c1c(Cl)cccc1Cl`, the growth rises from 71% to 105%.

First: Cc1cc(NC(=O)c2ccc(N)cc2)ccc1N=Nc1ccc2cc(S(=O)(=O)O)cc(S(=O)(=O)O)c2c1
Second: CC(=O)c1cccc(Nc2ncnc3ccc(NC(=O)c4ccco4)cc23)c1
The growth of the first is higher: 121% for the first, 98.1% for the second.

First: [O-]/[N+](=C\c1ccccc1)CC1(O)CCCCC1
Second: CCCCCCCCCCC(C(O)c1ccccc1)N1CCCCC1 (stereo not given)
The growth of the first is higher: 111% for the first, 53.8% for the second.

First: COc1ccc(C(=O)c2c(N)nc3n2CCCC3)cc1OC
Second: COc1cc(Cn2c(-c3ccccc3)cc3c2-c2oncc2CC3)cc(OC)c1OC
The growth of the first is higher: 103% for the first, 31.4% for the second.

First: Brc1ccccc1Cn1c(-c2cncs2)nc2ccccc21
Second: CCc1ccc(Nc2cc(C)c3ccc(O)cc3n2)cc1
The growth of the first is higher: 95.4% for the first, 85% for the second.

First: COc1ccc(-c2cn(-c3cccc(C(=O)/C=C/c4ccc(O)c(OC)c4)c3)c(=O)[nH]2)cc1
Second: COc1ccc2[nH]c(O)c(/C=c3/ccc4c(c3)N=C(c3ccc(F)cc3)N=4)c2c1
The growth of the first is lower: 30% for the first, 110% for the second.

Going from `CCN(CC)CCCCCCCNc1cc(OC)cc2c(C)ccnc12` to `COc1cc(NCCCCC(C)N)c2nccc(C)c2c1` (stereo not given), the growth falls from 109% to 105%.

First: Cc1[nH]n(C(=O)c2ccncc2)c(=O)c1N=Nc1ccc(O)c(C(=O)O)c1
Second: COC(=O)c1ccc(NC(N)=NCCC(C)(C)c2ccc(C(F)(F)F)cc2)nc1
The growth of the first is higher: 159% for the first, 70.3% for the second.

First: N#Cc1nc(-c2ccc(Cl)cc2)cc(-c2ccc(Nc3nc(N4CCCCC4)nc(N4CCCCC4)n3)cc2)c1N
Second: CNCc1cccc2c1OCCOCCOCCC(C)S(=O)(=O)c1ccc(cc1)-c1cnc(N)c(n1)C(=O)N2 (stereo not given)
The growth of the first is higher: 106% for the first, 75.2% for the second.

First: Nc1n[nH]c2ccc([C@@H]3Nc4c(F)cc5[nH]ncc5c4[C@H]4C5CCC(C5)[C@@H]34)cc12 (stereo not given in full)
Second: CN(C)c1ccc(C(c2ccccc2)c2ccc(N(C)C)cc2)cc1
The growth of the first is lower: 53.7% for the first, 89.1% for the second.

Compared with `Cc1ccc(N=CNN=C(N)N)cc1`, `CCCCCCCCCCCCCCCC1=NCC[N+]1(CCO)CCO` is lower in growth: 114% for the first, 85.2% for the second.

Source: PubChem BioAssay (NCI)
